14 targets from the supplement of paper PMC10849652 can be followed below.

The full data set covers some 7,900 targets. This sample favours those with a hit. About 0.6% of all pairs of compound and target were hits. Values without a mark were called inactive.

What all share (test): log2 fold change, soluble protein after heating vs DMSO (PISA); higher = thermal stabilisation; K562 cells, 10 uM, 30 min; active = over 0.2 and 3.5 SD of the protein, either way, in both replicates (recomputed)
Compound in one experiment: CN1CCN(CCOc2cc(OC3CCOCC3)c3c(Nc4c(Cl)ccc5c4OCO5)ncnc3c2)CC1 [saracatinib]
An outline of the steps: (§1)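 For each measurement, 10 μM compound was applied for 30 min to K562 cells at 2×10^6 cells/mL. Aliquots were heated for 3 min across 48°C-58°C, pooled, and extracted in PBS with 0.5% NP-40 at 4°C; the supernatant after 21,000xg for 90 min was soluble protein. This was quantified by TMTpro 16plex LC-MS/MS with channel sums equalised, and thermal stability was reported relative to control samples from duplicates, on a log2 fold-change scale.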

Compound in a further experiment: CN1CCN(c2nc(C3=C(c4c[nH]c5ccccc45)C(=O)NC3=O)c3ccccc3n2)CC1 [sotrastaurin]
An outline of the steps: as §1

Compound in a further experiment: CN1CC[C@H](c2c(O)cc(O)c3c(=O)cc(-c4ccccc4Cl)oc23)[C@H](O)C1 [alvocidib]
The method, boiled down:
as §1

Compound in another experiment: CN1CCc2c(c3ccccc3n2Cc2ccc(C(=O)NO)cc2)C1 [Tubastatin A]
The method, boiled down: as §1

Compound in experiment [1]: CNC(=O)C1=CC=CC=C1NC2=NC(=NC=C2Cl)NC3=C(C=C(C=C3)N4CCOCC4)OC
The method, boiled down: as §1

Compound in the next experiment: CNC(=O)c1ccc(Nc2ncc(C(F)(F)F)c(NCc3nccnc3N(C)S(C)(=O)=O)n2)cc1 [defactinib]
An outline of the steps:
as §1

Compound in experiment [2]: CNc1nc(-c2ccc3c(N)n[nH]c3c2)cc(N2C[C@@H](C(=O)NC3CCCCC3)CC[C@H]2C)n1
The method, boiled down: as §1

Compound in experiment [3]: COC(=O)[C@H](CCSC)NC(=O)C1=C(C=C(C=C1)NC[C@H](CS)N)C2=CC=CC=C2
The method, boiled down: as §1

Compound in a further experiment: CNCc1ccc(-c2[nH]c3cc(F)cc4c3c2CCNC4=O)cc1 [rucaparib]
An outline of the steps:
as §1

Compound in another experiment: COC(=O)N[C@@H](C)CNc1nccc(-c2cn(C(C)C)nc2-c2cc(Cl)cc(NS(C)(=O)=O)c2F)n1 [encorafenib]
An outline of the steps: as §1

Chain of UniProt Q9UNH7 (Q9UNH7 whole entry, looked up): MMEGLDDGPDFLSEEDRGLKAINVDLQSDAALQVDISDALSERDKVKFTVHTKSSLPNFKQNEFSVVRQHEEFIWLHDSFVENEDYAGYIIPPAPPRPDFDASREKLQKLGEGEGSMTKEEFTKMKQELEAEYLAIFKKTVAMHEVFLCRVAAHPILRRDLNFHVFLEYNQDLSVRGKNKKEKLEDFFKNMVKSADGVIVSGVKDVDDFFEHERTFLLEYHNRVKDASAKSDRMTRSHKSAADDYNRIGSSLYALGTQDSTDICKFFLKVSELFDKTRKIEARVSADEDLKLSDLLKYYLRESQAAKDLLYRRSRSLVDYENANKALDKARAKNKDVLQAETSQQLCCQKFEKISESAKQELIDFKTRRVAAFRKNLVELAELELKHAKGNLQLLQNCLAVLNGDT
Chain of UniProt P78383 (P78383 whole entry, looked up): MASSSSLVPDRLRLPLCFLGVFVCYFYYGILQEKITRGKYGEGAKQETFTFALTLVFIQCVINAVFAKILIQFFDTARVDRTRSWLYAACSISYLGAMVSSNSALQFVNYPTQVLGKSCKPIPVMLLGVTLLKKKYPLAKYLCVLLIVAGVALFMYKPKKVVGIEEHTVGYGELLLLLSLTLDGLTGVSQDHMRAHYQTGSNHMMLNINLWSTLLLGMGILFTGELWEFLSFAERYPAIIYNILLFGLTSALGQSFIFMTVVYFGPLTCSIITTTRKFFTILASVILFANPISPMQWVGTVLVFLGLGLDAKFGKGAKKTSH
Chain of UniProt O43615 (O43615 whole entry, looked up): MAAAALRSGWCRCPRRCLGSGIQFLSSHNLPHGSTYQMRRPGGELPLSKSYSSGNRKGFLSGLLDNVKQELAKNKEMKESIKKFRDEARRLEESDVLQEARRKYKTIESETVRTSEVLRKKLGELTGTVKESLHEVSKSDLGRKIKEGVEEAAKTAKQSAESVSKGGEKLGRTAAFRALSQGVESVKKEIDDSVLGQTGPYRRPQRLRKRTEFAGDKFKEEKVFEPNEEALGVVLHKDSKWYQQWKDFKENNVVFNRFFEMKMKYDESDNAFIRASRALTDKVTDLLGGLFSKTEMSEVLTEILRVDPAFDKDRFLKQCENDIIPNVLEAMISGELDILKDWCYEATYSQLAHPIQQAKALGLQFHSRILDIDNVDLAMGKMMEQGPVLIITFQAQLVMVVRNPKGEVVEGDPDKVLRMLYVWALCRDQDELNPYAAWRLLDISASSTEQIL
Chain of UniProt O43815 (O43815 whole entry, looked up): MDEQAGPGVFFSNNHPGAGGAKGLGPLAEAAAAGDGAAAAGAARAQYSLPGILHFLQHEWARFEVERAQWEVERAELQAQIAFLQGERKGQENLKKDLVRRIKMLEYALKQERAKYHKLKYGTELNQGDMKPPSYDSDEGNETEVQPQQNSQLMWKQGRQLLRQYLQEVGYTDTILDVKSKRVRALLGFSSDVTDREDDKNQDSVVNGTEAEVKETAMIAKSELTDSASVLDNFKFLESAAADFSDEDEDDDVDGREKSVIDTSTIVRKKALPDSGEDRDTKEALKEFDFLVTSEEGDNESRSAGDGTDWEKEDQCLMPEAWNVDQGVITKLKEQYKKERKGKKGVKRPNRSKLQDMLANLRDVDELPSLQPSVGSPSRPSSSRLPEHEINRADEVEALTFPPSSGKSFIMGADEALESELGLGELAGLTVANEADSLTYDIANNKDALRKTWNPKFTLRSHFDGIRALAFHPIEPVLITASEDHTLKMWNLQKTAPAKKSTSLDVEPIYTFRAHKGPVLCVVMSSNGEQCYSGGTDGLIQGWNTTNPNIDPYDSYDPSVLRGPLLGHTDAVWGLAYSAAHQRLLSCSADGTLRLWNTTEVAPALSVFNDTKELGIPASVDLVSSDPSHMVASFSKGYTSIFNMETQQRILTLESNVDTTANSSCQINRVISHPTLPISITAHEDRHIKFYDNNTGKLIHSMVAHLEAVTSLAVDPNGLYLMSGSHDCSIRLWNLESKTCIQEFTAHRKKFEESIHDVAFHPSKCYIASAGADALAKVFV
Chain of UniProt Q15527 (Q15527 whole entry, looked up): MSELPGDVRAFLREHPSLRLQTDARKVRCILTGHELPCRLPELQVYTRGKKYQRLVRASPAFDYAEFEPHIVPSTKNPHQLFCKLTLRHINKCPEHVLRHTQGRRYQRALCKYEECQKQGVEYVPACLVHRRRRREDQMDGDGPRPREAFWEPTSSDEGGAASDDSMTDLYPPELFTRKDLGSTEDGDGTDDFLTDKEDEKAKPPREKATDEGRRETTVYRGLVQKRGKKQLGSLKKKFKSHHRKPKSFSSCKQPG
Chain of UniProt Q14849 (Q14849 whole entry, looked up): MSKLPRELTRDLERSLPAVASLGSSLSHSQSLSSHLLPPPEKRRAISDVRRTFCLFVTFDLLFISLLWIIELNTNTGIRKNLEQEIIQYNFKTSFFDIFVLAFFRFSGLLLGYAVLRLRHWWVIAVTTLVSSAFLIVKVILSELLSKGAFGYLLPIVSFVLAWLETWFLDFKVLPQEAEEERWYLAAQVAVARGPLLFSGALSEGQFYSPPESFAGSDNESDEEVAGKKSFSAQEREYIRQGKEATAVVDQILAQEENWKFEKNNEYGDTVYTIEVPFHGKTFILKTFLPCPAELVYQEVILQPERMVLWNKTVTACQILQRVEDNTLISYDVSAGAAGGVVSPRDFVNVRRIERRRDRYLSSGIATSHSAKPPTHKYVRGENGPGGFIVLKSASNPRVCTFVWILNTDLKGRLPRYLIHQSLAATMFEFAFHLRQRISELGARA
Chain of UniProt Q92581 (Q92581 whole entry, looked up): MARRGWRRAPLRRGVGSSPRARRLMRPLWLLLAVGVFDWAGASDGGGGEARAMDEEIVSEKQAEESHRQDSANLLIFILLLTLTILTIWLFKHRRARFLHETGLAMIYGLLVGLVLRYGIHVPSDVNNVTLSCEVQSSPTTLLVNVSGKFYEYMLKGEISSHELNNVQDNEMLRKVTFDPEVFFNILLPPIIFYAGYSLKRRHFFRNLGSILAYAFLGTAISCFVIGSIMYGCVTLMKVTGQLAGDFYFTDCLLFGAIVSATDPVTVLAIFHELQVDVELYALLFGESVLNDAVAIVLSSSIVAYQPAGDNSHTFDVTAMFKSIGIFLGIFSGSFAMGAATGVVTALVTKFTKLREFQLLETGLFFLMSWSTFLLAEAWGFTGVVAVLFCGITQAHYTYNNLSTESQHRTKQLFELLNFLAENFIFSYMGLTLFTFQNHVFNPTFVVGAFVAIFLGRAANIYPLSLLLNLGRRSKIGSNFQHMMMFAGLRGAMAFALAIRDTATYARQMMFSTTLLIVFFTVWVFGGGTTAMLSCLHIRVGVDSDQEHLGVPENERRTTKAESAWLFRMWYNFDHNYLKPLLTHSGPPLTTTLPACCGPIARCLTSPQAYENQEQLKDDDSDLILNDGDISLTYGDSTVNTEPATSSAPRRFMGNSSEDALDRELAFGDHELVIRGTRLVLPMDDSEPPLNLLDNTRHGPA
Chain of UniProt Q9Y2W1 (Q9Y2W1 whole entry, looked up): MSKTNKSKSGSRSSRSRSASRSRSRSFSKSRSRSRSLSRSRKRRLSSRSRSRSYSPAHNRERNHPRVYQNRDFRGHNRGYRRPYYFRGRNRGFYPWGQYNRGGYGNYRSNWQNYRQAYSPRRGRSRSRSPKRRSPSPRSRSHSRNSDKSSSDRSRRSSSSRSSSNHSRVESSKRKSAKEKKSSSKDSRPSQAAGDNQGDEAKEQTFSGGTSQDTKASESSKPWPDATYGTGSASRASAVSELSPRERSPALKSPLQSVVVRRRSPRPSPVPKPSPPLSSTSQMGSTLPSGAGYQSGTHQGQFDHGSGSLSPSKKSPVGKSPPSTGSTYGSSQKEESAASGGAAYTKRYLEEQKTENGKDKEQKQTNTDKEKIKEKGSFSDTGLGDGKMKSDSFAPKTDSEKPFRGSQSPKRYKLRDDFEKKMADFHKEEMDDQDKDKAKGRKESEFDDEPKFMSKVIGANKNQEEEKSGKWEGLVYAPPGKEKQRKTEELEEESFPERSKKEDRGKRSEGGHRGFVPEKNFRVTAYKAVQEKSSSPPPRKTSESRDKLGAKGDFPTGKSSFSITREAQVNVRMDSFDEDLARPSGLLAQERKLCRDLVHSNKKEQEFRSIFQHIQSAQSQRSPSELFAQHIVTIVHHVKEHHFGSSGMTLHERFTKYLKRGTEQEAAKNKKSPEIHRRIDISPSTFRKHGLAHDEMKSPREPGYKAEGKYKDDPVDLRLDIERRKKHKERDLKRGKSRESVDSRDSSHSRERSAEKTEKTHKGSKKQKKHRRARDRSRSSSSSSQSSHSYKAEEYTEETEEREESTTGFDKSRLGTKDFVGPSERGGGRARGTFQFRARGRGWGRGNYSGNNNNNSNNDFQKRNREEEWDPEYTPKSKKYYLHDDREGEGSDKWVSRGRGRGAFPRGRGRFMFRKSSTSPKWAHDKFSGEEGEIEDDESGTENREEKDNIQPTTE
Chain of UniProt Q9H5Q4 (Q9H5Q4 whole entry, looked up): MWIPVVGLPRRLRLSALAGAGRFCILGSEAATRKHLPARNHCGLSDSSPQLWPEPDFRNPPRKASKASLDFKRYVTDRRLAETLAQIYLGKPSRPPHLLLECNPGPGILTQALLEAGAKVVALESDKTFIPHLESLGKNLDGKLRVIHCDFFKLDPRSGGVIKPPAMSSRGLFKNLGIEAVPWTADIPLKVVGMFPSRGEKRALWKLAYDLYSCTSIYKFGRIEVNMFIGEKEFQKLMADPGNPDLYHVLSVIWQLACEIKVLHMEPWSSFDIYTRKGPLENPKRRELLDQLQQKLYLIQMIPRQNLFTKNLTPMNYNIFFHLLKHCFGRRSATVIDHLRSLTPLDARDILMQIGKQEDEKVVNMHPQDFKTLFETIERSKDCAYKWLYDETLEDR
Chain of UniProt Q9H4I9 (Q9H4I9 whole entry, looked up): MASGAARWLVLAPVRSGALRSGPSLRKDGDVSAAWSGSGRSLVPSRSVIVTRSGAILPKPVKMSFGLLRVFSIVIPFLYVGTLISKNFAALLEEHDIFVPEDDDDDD

As for STARD3 (UniProt Q14849), the log2 fold change is -0.043 with saracatinib; -0.028 with sotrastaurin; 0.035 with alvocidib; 0.013 with Tubastatin A; -0.02 in experiment [1]; -0.035 with defactinib. Moreover, the log2 fold change in experiment [2] is 0.028; in experiment [3], -0.014.

Consider SRFBP1 (UniProt Q8NEF9), for which the log2 fold change was 0.038 with saracatinib; -0.01 with sotrastaurin; 0.096 with alvocidib; 0.084 in the experiment with Tubastatin A; 0.052 in experiment [1]; 0.446 (active) with rucaparib. Further, the log2 fold change in experiment [2] is -0.15; with encorafenib, -0.057.

Take STX17 (UniProt P56962): the log2 fold change with saracatinib is -0.038; in the experiment with sotrastaurin, 0; with alvocidib, -0.217; in the experiment with Tubastatin A, 0.044; in experiment [1], 0.021; with defactinib it was -0.266. In addition, the log2 fold change was 0.152 in the experiment with rucaparib, 0.127 in experiment [2], 0.091 with encorafenib and -0.001 in [3].

As for SLC9A6 isoform 2 (UniProt Q92581), the log2 fold change was 0.06 in the experiment with saracatinib; 0.048 with sotrastaurin; -0.016 in the experiment with alvocidib; -0.027 in the experiment with Tubastatin A; 0.001 in [1]; -0.027 in the experiment with defactinib. Further, the log2 fold change in the experiment with rucaparib is -0.015; in [2] it was -0.07; with encorafenib, 0.008; in [3] it was 0.053.

Consider SURF2 (UniProt Q15527), for which the log2 fold change was 0.034 with saracatinib; -0.02 with sotrastaurin; 0 with alvocidib; 0.066 in the experiment with Tubastatin A; -0.015 in [1]; -0.056 with defactinib. Further, the log2 fold change with rucaparib is -0.055; in experiment [2] it was -0.059; in the experiment with encorafenib, -0.037; in experiment [3] it was -0.016.

With TGFBRAP1 (UniProt Q8WUH2), the log2 fold change is -0.124 with saracatinib; 0.048 with sotrastaurin; -0.008 with alvocidib; 0.134 with Tubastatin A; 0.047 in experiment [1]; -0.061 in the experiment with defactinib. Also, the log2 fold change with rucaparib was 0.097; in [2] it was -0.051; in the experiment with encorafenib, 0.076; in experiment [3], -0.109.

With TANGO6 (UniProt Q9C0B7), the log2 fold change was -0.09 with saracatinib; -0.135 with sotrastaurin; -0.084 in the experiment with alvocidib; 0.116 with Tubastatin A; -0.077 in experiment [1]; 0.586 with rucaparib. In addition, the log2 fold change in experiment [2] is 0.037; in the experiment with encorafenib, 0.001.

STRN (UniProt O43815): the log2 fold change with saracatinib is 0.022; with sotrastaurin, 0.026; with alvocidib it was -0.097; in the experiment with Tubastatin A, 0.013; in [1] it was -0.007; with defactinib, -0.076. In addition, the log2 fold change with rucaparib was -0.007; in experiment [2], -0.026; with encorafenib it was 0.017; in [3] it was -0.017.

Consider TFB2M (UniProt Q9H5Q4), for which the log2 fold change with saracatinib is -0.029; with sotrastaurin, -0.031; with alvocidib it was -0.082; with Tubastatin A, -0.012; in experiment [1] it was 0.02; in the experiment with defactinib it was -0.06. The log2 fold change with rucaparib was -0.013; in [2], -0.054; with encorafenib it was -0.002; in experiment [3] it was -0.001.

Regarding SMDT1 (UniProt Q9H4I9), the log2 fold change in the experiment with saracatinib is 0.092; with sotrastaurin, -0.077; in the experiment with alvocidib it was -0.005; with Tubastatin A, 0.035; in the experiment with defactinib, 0.014; with rucaparib, 0.057. In addition, the log2 fold change in experiment [2] was -0.064; with encorafenib, 0.011; in experiment [3], 0.003.

With THRAP3 (UniProt Q9Y2W1), the log2 fold change with saracatinib was 0.035; in the experiment with sotrastaurin it was 0.008; in the experiment with alvocidib it was 0.094; with Tubastatin A, 0.048; in [1], -0.266; in the experiment with defactinib it was -0.29. For the same target, the log2 fold change with rucaparib was -0.002; in experiment [2] it was -0.047; in the experiment with encorafenib it was -0.015; in [3], 0.019.

With SNX6 (UniProt Q9UNH7), the log2 fold change in the experiment with saracatinib was -0.018; with sotrastaurin, 0.026; with alvocidib, -0.112; with Tubastatin A, -0.051; in experiment [1], -0.125; with defactinib, -0.054. Besides, the log2 fold change with rucaparib was -0.016; in [2] it was 0.041; in the experiment with encorafenib, 0.042; in [3] it was -0.009.

Take SLC35B1 isoform 2 (UniProt P78383): the log2 fold change with saracatinib is 0.036; with sotrastaurin it was -0.03; with alvocidib it was 0.031; with Tubastatin A, 0.037; in experiment [1], -0.003; with defactinib it was 0.026. For the same target, the log2 fold change is -0.051 with rucaparib, 0.011 in experiment [2], 0.132 with encorafenib and -0.127 in experiment [3].

Regarding TIMM44 (UniProt O43615), the log2 fold change was -0.055 with saracatinib; -0.132 with sotrastaurin; -0.044 with alvocidib; -0.055 in the experiment with Tubastatin A; -0.012 in experiment [1]; -0.035 with defactinib. In addition, the log2 fold change was -0.12 in the experiment with rucaparib, -0.057 in experiment [2], 0.054 in the experiment with encorafenib and 0.007 in [3].
